# Compounds without any hit were thinned out: in the full panel of roughly 83,000, 20% have a hit.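 96-well plates, one dose, 48 hours. Percent growth reported; active if below 10.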 A number with no mark means an inactive call. The source made the active and inactive calls.
# System: HL-60(TB) leukemia
# Test: NCI-60 one-dose screen, 48 h (100 = growth as untreated, 0 = no growth, -100 = all killed)
# Conditions: 10 µM unless noted
row,Structure (SMILES),growth
1,CCCCCOC(=O)c1c(C)[nH]c(/C=C2\N=C(c3ccc[nH]3)C=C2OC)c1C,-14.7% (active)
2,O=C(c1ccccc1)C1OC1C(=O)c1ccccc1 (stereo unspecified),22.8%
3,O=S(=O)(Nc1ccc(I)cc1F)c1ccc(-c2cnc(C3CC3)o2)cc1,17.1%
4,O=C1c2ccccc2C(=O)c2c(Nc3ccc(CCO)cc3)ccc(O)c21,83.9%
5,CCCCC(=O)OCC1OC(n2cnc3c(=S)nc[nH]c32)C(OC(=O)CCCC)C1OC(=O)CCCC (stereo unspecified),12.5%
6,CC(C)(C)OC(=O)N1C/C(=C\c2cccs2)C(=O)/C(=C/c2cccs2)C1,96.7%
7,CCOC(=O)c1sc2ncnc(Nc3ccc4c(cnn4C(=O)Nc4ccccc4)c3)c2c1C,90.9%
8,O=C(CN1CCN(c2cc3c(cc2F)c(=O)c(C(=O)O)cn3C2CC2)CC1)Nc1ccc(C(=O)/C=C/c2ccccc2)cc1,40.9%
9,O=C(Nc1ccc2c(c1)OCCO2)C(=O)c1c[nH]c2ccccc12,13.7%
10,O=C(/C=C/C(Cl)(Cl)Cl)Nc1ccc(Cl)cc1,34.5%
11,CC1=C2[C@@H](CC1)[C@]1(C)O[C@@](C(C)C)(C[C@H]1OC(=O)CO)[C@H]2OC(=O)C1CC1c1ccccc1 (stereo partly specified),89.8%
12,CCOC(=O)c1[nH]c(=O)c2c(C)nc(-c3ccccc3)cc2c1O,111%
13,CC(=O)Oc1ccccc1C(=O)N(Cc1ccc2c(Cl)cc(Cl)c(O)c2n1)c1ccccc1,46.7%
14,CCSc1nnc(NC(=O)Cc2ccc(Cl)cc2)s1,96.8%
15,COc1ccc2c(c1)N(CCO)C1=C(C(=O)OC1)C2c1cc(OC)c(OC)c(OC)c1 (stereo unspecified),-16.7% (active)
16,FC(F)(F)c1ccc(-c2nc(-c3nc4cc(Cl)c(Cl)cc4[nH]3)c3ccccn23)cc1,104%
17,C=C(C[n+]1ccccc1)[C@@H]1CC[C@]2(C(=O)OC)CC[C@]3(C)[C@H](CC[C@@H]4[C@@]5(C)CC[C@H](O)C(C)(C)[C@@H]5CC[C@]43C)[C@@H]12,93.5%
18,Cc1cc(Nc2nc(N3CCN(C)CC3)nc3ccccc23)n[nH]1,96.6%
19,CC[C@@H](C(=O)[C@@H](C)[C@@H](O)[C@H](C)[C@@H]1O[C@@H]([C@@H](CC)C(=O)N(CC)CC)CC[C@@H]1C)C1O[C@]2(C=CC(=O)[C@]3(CC[C@@](C)([C@H]4CC[C@](O)(CC)[C@H](C)O4)O3)O2)[C@H](C)C[C@@H]1C (stereo partly specified),-36.4% (active)
20,CCCCn1c(Cc2ccc(Cl)cc2)nc2cc(OC)c(OC)cc2c1=O,53.7%
21,O=C1c2ccccc2-c2c1c1ccncc1c(=O)n2CCCn1ccnc1,35.7%
22,Cc1cc(CSc2ccc(Cl)cc2)ccc1N,3.9% (active)
23,Cc1ccccc1-n1nnc(C(=O)Nc2nc(-c3ccccc3)c(-c3ccccc3)s2)c1C,89.1% [50 µM]
24,ClCc1cccc(CSc2ncnc3c2ncn3Cc2cccc(CCl)c2)c1,23.7%
25,COc1ccc(C2c3ccc4ccccc4c3Oc3nc(C)[nH]c(=O)c32)cc1 (stereo unspecified),99.3%
26,O=C(Cn1cccc(Nc2ccccc2)c1=O)Nc1ccccc1,118%
